Bioassay records as filed in PubChem.
This is a sample that favours compounds with a hit; in the whole collection about 4.1% have one here.
CHT block – inhibitors of human choline transporter CHT. Q9GZV3. CHT-expressing cells, membrane potential dye, choline response; active compounds read low. B-score at 10 µM. actives 0.86% (n = 310,000). AID 488975;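 active means B-score over 3 SD under the library average, and starting fluorescence ratio not unusually high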;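 further: choline stimulus applied at its EC90 after an EC20 pre-addition; B-score computed on integrated fluorescence ratio after choline addition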
MEKK3 PB1 HTS – modulators (inhibitors or enhancers) of MEK5 binding to human MEKK3 PB1 domain. bead-based flow cytometry, Alexa488-MEK5 binding to MEKK3; actives lie on both sides; 0 = blocked by unlabeled MEK5, 100 = vehicle. binding response (% of control), % at 10 µM. actives 1.4% (n = 290,000);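 active means binding response more than 3 SD above or below the average of its plate-row segment, actives on both sides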;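 further: Alexa488 bead fluorescence after subtracting the streptavidin-only scavenger bead signal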
Target sequence (Q99759 whole entry, looked up, the tested form may be a part): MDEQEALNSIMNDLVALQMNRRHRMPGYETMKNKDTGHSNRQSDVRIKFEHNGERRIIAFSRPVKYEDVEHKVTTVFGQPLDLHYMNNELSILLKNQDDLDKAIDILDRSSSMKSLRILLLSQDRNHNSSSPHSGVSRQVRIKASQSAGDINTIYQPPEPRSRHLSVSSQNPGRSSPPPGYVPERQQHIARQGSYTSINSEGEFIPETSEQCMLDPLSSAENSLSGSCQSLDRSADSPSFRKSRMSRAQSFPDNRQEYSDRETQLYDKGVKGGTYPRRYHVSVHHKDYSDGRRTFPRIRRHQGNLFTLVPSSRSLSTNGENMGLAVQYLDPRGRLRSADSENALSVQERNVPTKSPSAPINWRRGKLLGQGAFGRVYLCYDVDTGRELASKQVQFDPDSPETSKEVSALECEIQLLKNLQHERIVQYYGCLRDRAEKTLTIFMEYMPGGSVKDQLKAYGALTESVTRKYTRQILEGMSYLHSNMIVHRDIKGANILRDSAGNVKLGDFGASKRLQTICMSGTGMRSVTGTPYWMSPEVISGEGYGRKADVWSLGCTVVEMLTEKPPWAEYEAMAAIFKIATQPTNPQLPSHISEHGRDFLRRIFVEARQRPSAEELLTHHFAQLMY
MEKK2 WT-MEK5 – raises or lowers MEK5 binding to wildtype human MEKK2 PB1 domain. Q9Y2U5. bead flow cytometry, Alexa488-MEK5 binding to MEKK2 WT; actives lie on both sides. binding response (% of control), % at 10 µM. actives 1.1% (n = 290,000); in the data active means binding response below about 67% or above about 130%
CHT allo act – allosterically activates the human high affinity choline transporter; Q9GZV3; CHT-expressing cells, membrane potential dye, choline EC20; active compounds read high; LV-AA mutant CHT in HEK293 cells; B-score at 10 µM; actives 0.49% (n = 310,000);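 active means initial fluorescence not abnormally high and integrated response B-score, plate-corrected, over 3 SD above library mean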
MEKK2 mut-MEK5 – signal of MEK5 binding to mutant human MEKK2 PB1 domain; AID 1530; bead flow cytometry, Alexa488-MEK5 binding to MEKK2 mutant; actives 0.35% (n = 290,000); percent response, % at 10 µM; in the data active means percent response above about 24%, passing the limit was not always enough
Mot1-301 SUMO – blocks SUMOylation pathway, rescuing yeast Mot1-301 growth; S. cerevisiae Mot1-301 growth rescue, ATP luminescence, 38.5C; percent above DMSO median, 100 means doubled; growth rescue, % at 18.8 µM; actives 1% (n = 320,000); AID 2716;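 active means every valid replicate shows activation above 250% relative to neutral control wells; inactive means the rest, any valid replicate at or below 250%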;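 further: OY570 slx delta 5 strain wells were the positive control but not used for scaling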
CHT inh conf – confirmation of human choline transporter CHT inhibitors | shares compounds with CHT block | actives 70% (n = 2,400) | CHT-expressing cells, choline membrane potential dye; LV-to-AA substituted CHT, HEK293 cells | CHT activity remaining % of control (active compounds read low), % at 10 µM;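 active means choline transporter activity left, mean of duplicates at 10 µM, below buffer-only control mean minus 3 SD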;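 further: depolarization triggered by choline at its EC90 following an EC20 pre-addition; 0% = hemicholinium-3 full block and 100% = buffer-only control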
HEK293 MPD ctr – CHT inhibitor counter-screen hit in parental HEK293 cells. shares compounds with CHT block. membrane potential dye, choline response; active = decrease or increase beyond buffer ±3SD. membrane potential ratio readout (active if shifted either direction beyond buffer ±3SD; no single direction) at 10 µM. actives 4% (n = 2,400). AID 493222;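 further: parental cells lack the transporter so any hit is non-specific; ratio is peak minus trough fluorescence over baseline after EC90 choline challenge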
An asterisk follows results filed as active.

Results for COC(=O)C(C)Sc1nc2c(c(=O)[nH]c(=O)n2C)n1CCC(C)C (configuration not stated) ?
CHT block: -5.09*; MEKK3 PB1 HTS: 98.0; MEKK2 WT-MEK5: 100.0; CHT allo act: inactive; MEKK2 mut-MEK5: 2.0; Mot1-301 SUMO: 1.7; CHT inh conf: 39.7%*; HEK293 MPD ctr: inactive

Results for CCCN(CC(=O)Nc1ccccc1C)C(=O)c1nn(CC)c(=O)c2ccccc12 ?
Mot1-301 SUMO: 17.0

How did O=C(NN1C(=O)/C(=C/c2cccc(O)c2)SC1=S)c1ccccc1O do in these assays?
CHT block: -5.23*; MEKK3 PB1 HTS: 99.0; MEKK2 WT-MEK5: 100.0; CHT allo act: inactive; MEKK2 mut-MEK5: 1.0; Mot1-301 SUMO: -8.1; CHT inh conf: 67.8%*; HEK293 MPD ctr: inactive

How did Cc1ccc(C)c2nc3sc(C(=O)N4CCOCC4)c(N)c3cc12 do in these assays?
CHT block: inactive; MEKK3 PB1 HTS: 99.0; MEKK2 WT-MEK5: 90.0; CHT allo act: inactive; MEKK2 mut-MEK5: -9.0; Mot1-301 SUMO: 0.4

What do the screens show for `CN1CCN(c2ccc(NC(=O)c3ccc(Cl)cc3Cl)cc2)CC1`?
CHT block: -6.45*; MEKK3 PB1 HTS: 103.0; MEKK2 WT-MEK5: 113.0; CHT allo act: inactive; MEKK2 mut-MEK5: 5.0; Mot1-301 SUMO: 6.2; CHT inh conf: 40.9%*; HEK293 MPD ctr: inactive

How did COC(=O)C(c1ccccc1)N(Cc1cccc(CN(C(C(=O)OC)c2ccccc2)S(C)(=O)=O)c1)S(C)(=O)=O (configuration not stated) do in these assays?
CHT block: inactive; MEKK3 PB1 HTS: 102.0; MEKK2 WT-MEK5: 106.0; CHT allo act: inactive; MEKK2 mut-MEK5: -4.0; Mot1-301 SUMO: 20.7

Results for Cc1ccc(S(=O)(=O)N/N=C/c2cc(Br)ccc2O)cc1 ?
CHT block: -5.59*; MEKK3 PB1 HTS: 95.0; MEKK2 WT-MEK5: 94.0; CHT allo act: inactive; MEKK2 mut-MEK5: -8.0; Mot1-301 SUMO: 35.0; CHT inh conf: 67.4%*; HEK293 MPD ctr: inactive

How did O=C(COC(=O)CNS(=O)(=O)c1cccc(Br)c1)Nc1ccccc1Sc1ccccc1 do in these assays?
CHT block: inactive; MEKK3 PB1 HTS: 101.0; MEKK2 WT-MEK5: 98.0; CHT allo act: inactive; MEKK2 mut-MEK5: 1.0; Mot1-301 SUMO: 3.4

What do the screens show for `O=c1c2cc(Br)ccc2nc(-c2cccc(C(F)(F)F)c2)n1O`?
CHT block: -6.02*; MEKK3 PB1 HTS: 91.0; MEKK2 WT-MEK5: 97.0; CHT allo act: inactive; MEKK2 mut-MEK5: -2.0; Mot1-301 SUMO: -14.7; CHT inh conf: 38.6%*; HEK293 MPD ctr: inactive

What do the screens show for `CCOc1ccc(NC(=O)CC2C(=O)N(CC)C(=S)N2CCN2CCOCC2)cc1` (configuration not stated)?
CHT block: inactive; MEKK3 PB1 HTS: 103.0; MEKK2 WT-MEK5: 103.0; CHT allo act: inactive; MEKK2 mut-MEK5: 0.0; Mot1-301 SUMO: 39.6

How did COc1ccc(NC(=O)C(=O)NNC(=O)c2cccs2)cc1 do in these assays?
CHT block: inactive; MEKK3 PB1 HTS: 103.0; MEKK2 WT-MEK5: 123.0; CHT allo act: inactive; MEKK2 mut-MEK5: 12.0; Mot1-301 SUMO: 1.3

What do the screens show for `Cc1ccc2c(c1)COc1c3ccc(C(=O)NCC4CC4)cc3nn1-2`?
CHT block: inactive; MEKK3 PB1 HTS: 99.0; MEKK2 WT-MEK5: 101.0; CHT allo act: inactive; MEKK2 mut-MEK5: -4.0; Mot1-301 SUMO: 13.7

What do the screens show for `COc1ccc(-c2cc(=O)oc3c(C)c(OCC(=O)NCCCn4ccnc4)ccc23)cc1`?
CHT block: inactive; MEKK3 PB1 HTS: 99.0; MEKK2 WT-MEK5: 100.0; CHT allo act: inactive; MEKK2 mut-MEK5: 3.0; Mot1-301 SUMO: -4.0

How did CCCCc1cc(=O)oc2cc(O)cc(O)c12 do in these assays?
CHT block: -7.91*; MEKK3 PB1 HTS: 100.0; MEKK2 WT-MEK5: 95.0; CHT allo act: inactive; MEKK2 mut-MEK5: -6.0; Mot1-301 SUMO: 12.5; CHT inh conf: 39.8%*; HEK293 MPD ctr: inactive

What do the screens show for `CCN1CCN(Cc2ccc(NC(=O)c3cc(NC(=O)c4ccc5n[nH]nc5c4)cc(OC)c3)cc2C(F)(F)F)CC1`?
CHT block: inactive; MEKK3 PB1 HTS: 113.0; MEKK2 WT-MEK5: 118.0; CHT allo act: inactive; MEKK2 mut-MEK5: 13.0; Mot1-301 SUMO: 171.9

What do the screens show for `Cc1cc(C)c(C(=O)Nc2ccc(S(=O)(=O)Nc3ccccn3)cc2)c(C)c1`?
CHT block: -13.8*; MEKK3 PB1 HTS: 95.0; MEKK2 WT-MEK5: 89.0; CHT allo act: inactive; MEKK2 mut-MEK5: -12.0; Mot1-301 SUMO: -8.8; CHT inh conf: 5.0%*; HEK293 MPD ctr: inactive

How did O=C(Nc1ccc(Cl)cc1)c1cc2nc(-c3ccco3)cc(C(F)(F)F)n2n1 do in these assays?
CHT block: inactive; MEKK3 PB1 HTS: 97.0; MEKK2 WT-MEK5: 100.0; CHT allo act: inactive; MEKK2 mut-MEK5: 0.0; Mot1-301 SUMO: -13.6

How did C=CCNS(=O)(=O)c1ccc(N2C(=O)c3ccccc3C2=O)cc1 do in these assays?
CHT block: -6.48*; MEKK3 PB1 HTS: 89.0; MEKK2 WT-MEK5: 91.0; CHT allo act: inactive; MEKK2 mut-MEK5: -9.0; Mot1-301 SUMO: 136.5; CHT inh conf: 63.2%*; HEK293 MPD ctr: inactive

How did CN1C(=O)c2cccc3c(S(N)(=O)=O)ccc1c23 do in these assays?
CHT block: inactive; MEKK3 PB1 HTS: 105.0; MEKK2 WT-MEK5: 104.0; CHT allo act: inactive; MEKK2 mut-MEK5: 3.0; Mot1-301 SUMO: 0.8

What do the screens show for `Cc1ccc(C(=O)CSc2n[nH]c(-c3ccco3)n2)cc1C`?
CHT block: -5.09*; MEKK3 PB1 HTS: 99.0; MEKK2 WT-MEK5: 95.0; CHT allo act: inactive; MEKK2 mut-MEK5: -4.0; Mot1-301 SUMO: 99.5; CHT inh conf: 50.1%*; HEK293 MPD ctr: inactive

What do the screens show for `COc1ccc(Cl)cc1NC(=O)CSc1nnc(-c2ccco2)o1`?
CHT block: inactive; MEKK3 PB1 HTS: 100.0; MEKK2 WT-MEK5: 104.0; CHT allo act: inactive; MEKK2 mut-MEK5: 4.0; Mot1-301 SUMO: -1.4

How did CNc1nc(SC)nc2ccsc12 do in these assays?
CHT block: -13.8*; MEKK3 PB1 HTS: 98.0; MEKK2 WT-MEK5: 104.0; CHT allo act: inactive; MEKK2 mut-MEK5: -1.0; Mot1-301 SUMO: -3.1; CHT inh conf: 4.2%*; HEK293 MPD ctr: inactive
